# The list is not random: actives were taken first. Their share in the collection is about 6.1%.
# DRD3 antagonist: qHTS of D3 Dopamine Receptor Antagonist: qHTS; actives 2.5% (n = 360,000); D3R cells, DiscoveRx beta-arrestin luminescence, antagonist mode; active compounds read low; D(3) dopamine receptor (Homo sapiens), P35462; max response, negative = inhibition, %; in the data active = max response below about -50%; inconclusive = no clear call, values can overlap the other calls; note: % is set by controls: 0 for no effect and ±100 for the full control effect
# Target sequence (P35462 whole entry, looked up): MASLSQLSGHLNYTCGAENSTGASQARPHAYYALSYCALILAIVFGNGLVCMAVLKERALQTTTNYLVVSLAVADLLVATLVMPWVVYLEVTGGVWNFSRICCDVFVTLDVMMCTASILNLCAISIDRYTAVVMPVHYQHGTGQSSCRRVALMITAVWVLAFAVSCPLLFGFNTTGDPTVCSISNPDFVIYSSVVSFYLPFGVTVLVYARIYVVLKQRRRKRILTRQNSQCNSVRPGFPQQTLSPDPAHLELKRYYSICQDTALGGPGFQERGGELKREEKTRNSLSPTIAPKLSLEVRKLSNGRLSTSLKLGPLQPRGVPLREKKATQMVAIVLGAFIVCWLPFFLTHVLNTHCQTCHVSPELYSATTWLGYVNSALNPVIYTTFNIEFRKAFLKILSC
#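 Cells plated overnight at 1500 cells/well, then exposed to library compounds with dopamine controls for 90 minutes at 37 degrees C. DiscoveRx reagent added for 30–60 minutes at room temperature; luminescence read, quantitative HTS format.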
# D1 potentiator: Potentiators of Human D1 Dopamine Receptor: qHTS. HEK293 TREx D1 cells, calcium flux, dopamine EC20 potentiation. potentiation, % at 10 µM. actives 0.036% (n = 360,000); in the data active = potentiation above about 30%; note: 0% is about no effect
# D3 ag: qHTS of D3 Dopamine Receptor Agonist: qHTS | D(3) dopamine receptor (Homo sapiens), P35462 | D3R DiscoveRx beta-arrestin cells, luminescence, 90 min | max activation, % | actives 0.58% (n = 410,000); in the data active = max activation above about 30%; note: 0% is about no effect
#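 Agonist mode: compounds and dopamine controls were applied to plated cells for 90 min at 37 degrees C after an overnight attachment at 1500 cells/well. Luminescent read-out followed 30 - 60 minutes at room temperature with DiscoveRx detection reagent.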
# ERG Ets-DNA blk: qHTS for Small Molecule Inhibitors of the ERG Ets/DNA interaction | AID 624246, 2012 | Transcriptional regulator ERG (Homo sapiens), P11308 | Potency, µM (doses to about 76.9 µM), without a hit: at the top dose FP activity, negative = inhibition, actives largely listed as inhibitors | fluorescence polarization, His-ERG Ets domain / labelled DNA | actives 0.028% (n = 370,000); active = well fitted inhibition curve with a large enough effect in the polarisation, with a control signal flat; inconclusive = small, poorly fitted or top-dose-only effect, or effect the other way, or a change in a side signal; inactive = no such curve, though single readings can be large or run the other way; the % refers to the polarisation;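 note: polarization taken with two DNA probes labelled with fluorescein and Texas red; potency is the fitted concentration of half-maximal effect; % of control where 0% means no effect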
#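 His-tagged ERG Ets domain (1 uM in the protein solution; 300mM KCl, 50mM Tris-HCl, 1mM EDTA, 1mM DTT, pH 7.5) received compound, then a probe mix of 5 nM fluorescein-DNA and 100nM Texas-615-DNA. Fluorescence polarization was read for both dyes.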
# D1 antagonist: Antagonist of Human D 1 Dopamine Receptor: qHTS; D(1A) dopamine receptor (Homo sapiens), P21728; HEK293 TREx D1 cells, calcium flux, dopamine EC80; active compounds read low; activity change, negative = inhibition, % at 10 µM; actives 3.2% (n = 360,000); AID 504652, 2011; in the data active = activity change below about -30%; note: % is set by controls: 0 for no effect and ±100 for the full control effect
#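 Inducible Hek293 Trex D1 cells (tetracycline, overnight, 30 C). Calcium dye 30–90 min RT. Antagonist mode: EC80 dopamine added after 180 s compound read.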
# D1 agonist: Allosteric Agonists of the Human D1 Dopamine Receptor: qHTS; D(1A) dopamine receptor (Homo sapiens), P21728; HEK293 T-REx D1 cells, calcium flux, agonist mode; activation, % at 2 µM; actives 1% (n = 360,000); AID 504660, 2011; in the data active = activation above about 30%; note: 0% is about no effect
#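 Agonism was scored from calcium flux recorded over 180 s (1 read/s) after pintool compound addition, following a 10-cycle baseline. Cells were inducible force-coupled HEK293 TREx D1, plated overnight at 30 C and loaded with no-wash calcium dye.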
# Active calls of the source: *; ? = inconclusive; · = no result shown; ! = not confirmed by another sample; [ ] = dose if it differs, or a comment.
SMILES,DRD3 antagonist,D1 potentiator,D3 ag,ERG Ets-DNA blk,D1 antagonist,D1 agonist
Cc1ccc(-c2csc3ncnc(N4CCc5ccccc5C4)c23)cc1,18,-1,25,-2%,10,3
COc1ccc(S(=O)(=O)NC2CCCC2)cc1Br,-12,-1,-2,2%,-2,9
COc1cc(/C=C2/N=C(C3CCCCC3)OC2=O)cc(OC)c1OC,-69*,-5,-4,5%,2,3
Oc1ccccc1-c1nc(NCc2ccco2)c2ccccc2n1,13,-2,-1,2%,-3,2
Cc1ccc(-c2nc(SCC(=O)Nc3cc(S(=O)(=O)N4CCCCC4)ccc3Cl)n[nH]2)cc1,9,-4,6,6%,-35*,4
NCCNCCNCCN,24,-1,36*!,-3%,1,2
Cc1cccc(C(=O)N2CCC(=O)N([C@H](COCc3ccc(Cl)cc3)Cc3ccccc3)CC2)c1,-1,·,-1,·,·,·
COC(=O)c1cc(Cl)c(NC(=O)Cc2ccccc2)cc1OC,2,-5,0,-3%,7,3
Cc1ccccc1N1C(=O)[C@@H]2Cc3ccccc3CN2C1=O,?,0,-2,-2%,-6,2
Cc1ccc(S(=O)(=O)N(C)c2ccc(OCC(=O)OCc3cccc(Br)c3)cc2)cc1,-20,·,-6,2%,·,·
Cc1cccc(NC(=O)NCCN2CCN(c3ccccc3)CC2)c1C,-71*,-15,8,-1%,-2,2
CCCCC(CC(O)COCCC)c1n[nH]c(=S)n1-c1ccccc1 (stereo not drawn),7,-2,7,-3%,-45*,5
Cc1ccc(-n2nc3c(c2NC(=O)c2ccc(OC(C)C)cc2)CS(=O)C3)cc1 (stereo not drawn),-18,-6,-7,6%,-2,2
CCCn1c2ccccc2c2cnn(CC(=O)NC(CCSC)C(=O)OC)c(=O)c21 (stereo not drawn),·,-4,-11,3%,6,-2
CC(C)NC(=O)NC(=O)CSc1ncccn1,-18,-1,-5,7%,7,-1
CCOC(=O)c1c(CN2CCN(C)CC2)oc2ccc(OC)cc12,-57*,7,-14,-14%,-8,11
COc1ccc(C2NCCc3sccc32)cc1 (stereo not drawn),11,4,73*,-9%,-1,4
CCCCCC(O)CCc1n[nH]c(=S)n1-c1ccccc1 (stereo not drawn),?,-1,0,3%,11,1
CCc1ccc(N2CCN(CCNC(=O)Nc3ccccc3)CC2)cc1,-72*,-7,-16,0%,-6,-4
CO/N=C\CC(=O)Nc1ccc(Cl)c(Cl)c1,2,-6,-2,-16%,-30*,6
CCOc1ccccc1C(=O)n1nc2nc(C)cc(C)c2c1N,30,-7,6,6%,-3,0
Cc1cc(OCC(=O)OCC(=O)NC2CCCCC2C)ccc1Cl (stereo not drawn),1,-8,-2,-1%,-32*,5
CC1CC(N(C(=O)c2ccco2)c2ccccc2)c2ccccc2N1 (stereo not drawn),-58*,0,-18,5%,-5,1
Cc1ccc(NC2=C/C(=N\S(=O)(=O)c3cccs3)c3ccccc3C2=O)c(C)c1,-91*,1,-22,-8%,17,-1
Cc1nnc(SCC(=O)N2CCN(S(=O)(=O)c3ccccc3)CC2)s1,-4,-4,-4,3%,-39*,1
SMILES,DRD3 antagonist,D1 potentiator,D3 ag,ERG Ets-DNA blk,D1 antagonist,D1 agonist
Cc1cccc(NC(=O)CCN2C(=O)c3cccc([N+](=O)[O-])c3C2=O)c1,-4,-20,2,8%,-2,0
Cn1c2ccccc2c(=O)c2c(=O)n(C3CCCCCC3)c(C3CCCCC3)nc21,-15,5,-4,9%,-27,121*
COc1ccccc1CNC(=O)CCCn1nc(C)c2c(C)n(-c3ccccc3)nc2c1=O,17,-5,4,-3%,-21,0
COc1ccc(Cc2nc(-c3ccc(-n4cccc4)cc3)no2)cc1OC,28,5,12,-10%,-39*,32*
CCCCC[C@H](O)/C=C/[C@@H]1[C@H]2C/C(=C/CCCC(=O)O)O[C@H]2C[C@H]1O,·,·,6,·,·,·
O=C(COC(=O)c1ccccc1C(=O)c1ccc(Cl)c([N+](=O)[O-])c1)NC1CC1,-66*,-9,-18,9%,-41*,-1
CCN(Cc1ccccc1)C(=O)CN1C(=O)CSc2ccc(S(=O)(=O)N(CC)CC)cc21,·,-3,6,2%,16,0
Oc1cccc(-c2nc3c4c(ncn3n2)-c2ccccc2CC42CCCC2)c1,212,0,83*,-1%,-6,2
C[C@@H]1CN([C@H](C)CO)C(=O)CCCn2nncc2CO[C@@H]1CN(C)C(=O)Cc1ccccc1,20,·,1,·,·,·
COc1ccc(CN2CCC(Oc3ccc(C(=O)N4CCCCC4)cc3)CC2)cc1C,-22,-6,-40,0%,-22,5
CCOc1ccccc1OCCN1CCCC1,2,-1,-9,11%,-34*,6
CCCCOc1ccc(C2C3CN(C(=O)OCC)CC=C3C(C#N)=C(N)C2(C#N)C#N)cc1OC (stereo not drawn),38,3,6,2%,3,1
COc1ccc(CCNC(=O)C2CCC(=O)N2CCc2ccccc2)cc1OC (stereo not drawn),-15,-6,3,-25%,-32*,2
COc1ccc(C(=O)Nc2cccc(S(=O)(=O)N3CCCC3)c2)cc1S(=O)(=O)N1CCOCC1,-11,·,-5,3%,·,·
Nc1nc(N(Cc2ccccc2)Cc2ccccc2)nc(C(F)(F)F)n1,?,-9,-1,0%,-34*,9
Cn1c(SCc2nc(-c3ccc(Cl)cc3)no2)nnc1-c1cccs1,12,3,-13,3%,-20,5
Cc1ccc(-c2cc(C(=O)NCCc3ccccn3)c3ccccc3n2)c(C)c1,12,0,1,1%,-16,-1
Cc1ccc(OCC(=O)Nc2ccc(N3CCN(C(=O)c4ccco4)CC3)cc2)cc1C,6,-4,11,-6%,-27,10

# High-throughput results deposited in PubChem BioAssay by National Center for Advancing Translational Sciences (NCATS).
